Experimental data reported in PubChem BioAssay AID651650 (Sanford-Burnham Center for Chemical Genomics, 2012).

The compounds below were run against Neuropilin-1 (Homo sapiens) (UniProt O14786) (assay: NRP-1 b1b2 CendR peptide binding inhibitors, dose response, biochemical, FP and AlphaScreen panel (AID 651650)). Conditions: NRP-1 b1b2 / RPARPAR peptide binding, FP or AlphaScreen; run 1, at 100 µM (top of the series).
Neuropilin-1 (Homo sapiens), sequence (O14786 whole entry, looked up): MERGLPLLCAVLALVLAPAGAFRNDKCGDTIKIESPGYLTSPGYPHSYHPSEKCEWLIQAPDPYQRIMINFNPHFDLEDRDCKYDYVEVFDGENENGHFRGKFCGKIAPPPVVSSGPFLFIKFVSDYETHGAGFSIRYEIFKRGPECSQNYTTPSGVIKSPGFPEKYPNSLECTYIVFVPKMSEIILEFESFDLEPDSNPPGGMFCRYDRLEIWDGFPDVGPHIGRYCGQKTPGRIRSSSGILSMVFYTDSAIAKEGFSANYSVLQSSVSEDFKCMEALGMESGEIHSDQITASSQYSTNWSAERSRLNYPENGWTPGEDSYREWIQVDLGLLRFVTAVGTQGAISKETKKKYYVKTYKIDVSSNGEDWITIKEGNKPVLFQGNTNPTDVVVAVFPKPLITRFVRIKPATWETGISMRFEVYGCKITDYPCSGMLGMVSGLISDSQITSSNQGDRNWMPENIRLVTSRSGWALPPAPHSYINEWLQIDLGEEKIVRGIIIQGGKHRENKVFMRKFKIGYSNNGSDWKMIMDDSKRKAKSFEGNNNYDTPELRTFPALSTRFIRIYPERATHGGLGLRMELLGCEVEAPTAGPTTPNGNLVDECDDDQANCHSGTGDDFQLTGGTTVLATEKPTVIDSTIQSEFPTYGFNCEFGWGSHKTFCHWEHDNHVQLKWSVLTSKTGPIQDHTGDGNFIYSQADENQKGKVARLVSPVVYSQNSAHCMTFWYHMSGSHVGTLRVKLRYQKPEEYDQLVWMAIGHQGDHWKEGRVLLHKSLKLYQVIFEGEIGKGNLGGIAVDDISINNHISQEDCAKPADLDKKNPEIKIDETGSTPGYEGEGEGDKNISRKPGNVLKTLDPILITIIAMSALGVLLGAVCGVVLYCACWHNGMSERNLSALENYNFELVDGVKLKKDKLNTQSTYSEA

| SMILES | inhibition [%] |
| --- | --- |
| CCOC(=O)c1c(=O)n(O)c2ccc(OC)cc2[n+]1[O-] | -2.72 |
| C#CCOc1nc(C)cc(C)c1S(=O)(=O)c1ccccc1C | 25.9 |
| Cc1ccccc1Nc1cc(=O)oc2ccccc12 | 5.19 |
| NC(N)=NCCC[C@H](NC(=O)OCc1ccccc1)C(=O)O | 17.2 |
| COc1cc2oc(=O)ccc2cc1[C@@H](O)[C@@H]1OC(C)(C)OC1(C)C | 10.7 |
| Cc1cc2c(cc1C)NC(c1nc3ccccc3[nH]1)C1=C(CC(C)(C)CC1=O)N2 (centres undefined) | 20.6 |
| CCOC(=O)Cc1cnc(NC(=O)NC(C(=O)OCC)(c2ccccc2)C(F)(F)F)s1 (centres undefined) | 99.2 |
| Cn1c(=O)c2c(nc(OCc3cccnc3)n2Cc2ccccc2)n(C)c1=O | 66.1 |
| CC(C)(C)OC(=O)NCc1ccc(CNC(=O)c2nc[nH]c2C(=O)N2CCN(C(=O)OC(C)(C)C)CC2)cc1 | 16.3 |
| Cc1ccsc1C(=O)N1CCCC(CO)(Cc2ccccc2F)C1 (centres undefined) | 17.8 |
| Cc1cc(C)n(-c2nnc3n2N=C(c2c[nH]c4ccccc24)CS3)n1 | 2.19 |
| O=C(CCC(=O)Nc1ccccc1Cl)NN=C1CCCC1 | 67.6 |
| CCOC(=O)N1CCN(C(=O)c2cc(COc3ccc(OC)cc3Cl)on2)CC1 | 37.8 |
| CCOC(=O)c1ccc2[nH]c(C)c(C)c2c1 | -0.673 |
| O=C(O)C1CCN(C(=O)c2ccc(Cl)cc2)CC1 | 32 |
| O=C(NCCCN1CCCCCC1)c1ccc(CS(=O)(=O)Cc2ccccc2F)o1 | 40.3 |
| COC(=O)c1cccc(NC(=S)NCCC2=CCCCC2)c1 | 4.3 |
| O=C(COc1cc(Cl)c(Cl)cc1Cl)Nc1ccc([N+](=O)[O-])cc1Cl | 38.3 |
| COc1ccc(/C=N/NC(=O)c2nn(-c3ccc(Cl)cc3)c(=O)c3c(N)scc23)cc1 | 17.8 |
| O=C(O)CCCC(=O)N1CCc2cc(S(=O)(=O)N3CCc4ccccc43)ccc21 | -2.42 |

| SMILES | inhibition [%] |
| --- | --- |
| O=S(=O)(c1ccccc1)c1nc(-c2ccc(F)cc2)oc1N1CCOCC1 | 24.8 |
| Cc1ccc(Cl)c(NC(=O)CSc2cccc[n+]2[O-])c1Cl | -8.97 |
| NC(=O)C1=C[C@H](c2ccc(Br)cc2)C[C@H](OCc2ccc(CO)cc2)O1 | 36.9 |
| O=[N+]([O-])c1ccc(Nc2nc(NC3CCCCC3)nc(N3CCCC3)n2)cc1 | 25.6 |
| CCCN(C(=O)Cn1c(C(F)(F)F)nc2ccccc21)C1CCS(=O)(=O)C1 (centres undefined) | 60.7 |
| O=C(CCc1ccc(Oc2cc([N+](=O)[O-])cc([N+](=O)[O-])c2)cc1)N1CCCCCC1 | 75.6 |
| COc1ccc(CCN=C2SCC(=O)N2Cc2ccccc2)cc1OC | 28.8 |
| Oc1ccccc1-c1ccn[nH]1 | 32 |
| CCCCCCCN1C(Nc2ccccc2)=NC[C@@H]1Cc1ccccc1 | 24.7 |
| O=C(c1ccc(-c2cccc(C(F)(F)F)c2)o1)N1CCCC(C(F)(F)F)C1 (centres undefined) | 3.1 |
| CCCCC1CCC(C(=O)NC2CCS(=O)(=O)C2)CC1 (centres undefined) | 16.6 |
| COc1ccc(N=C2C(=Nc3ccc(OC)cc3)N(c3ccc(N(C)C)cc3)C(=S)N2c2ccc(OC)cc2)cc1 | 50.6 |
| Cc1cc2cc(CNC(=O)c3ccco3)ccc2n1C | 40.6 |
| O=C(CSc1nc(O)c(Cc2ccccc2)c(=O)n1-c1ccccc1)N1CCOCC1 | -18.5 |
| CCCCc1ccc(S(=O)(=O)N2CCC3(CC2)OCCO3)cc1 | 16.7 |
| CC(=O)c1ccc(OCC(=O)Nc2nnc(C3CC3)s2)cc1 | -27.1 |
| C=C1CCN(C(C(=O)OC)C(C)C)S(=O)(=O)c2ccc(F)cc21 (centres undefined) | 68 |
| C=CCOc1ccc(C2/C(=C(\O)c3c(C)[nH]c(C(=O)OC)c3C)C(=O)C(=O)N2CCN(C)C)cc1 (centres undefined) | 3.64 |
| O=C(CSc1nc2ccc(Cl)cc2[nH]1)NCCc1ccccc1 | 18.8 |
